# ChEMBL document CHEMBL3988442, “University of Dundee, Small-Polar-MMV Screening Library” (2021)
# Out of some 48,000 compounds screened, about 13,000 (27%) showed an effect of 50% or more. The list shows a part of the results.
# Tested on: Wolbachia pipientis
# Assay: Anti-Wolbachia Cell-Based Screen
# Format: functional
# Design: scale not given: in the data most compounds retested in dose-response had high values
# Settings: 5 µM
row,Compound,Percent Effect
1,Cn1nc(Cn2ccnc2)c2c1CN(C(=O)c1ccc[nH]1)C2,-17.57%
2,Cc1n[nH]c(C)c1CCNC(=O)Nc1ccc(S(C)(=O)=O)cc1,3.499%
3,CSc1ccc(NCc2csc(CS(C)(=O)=O)n2)cc1F,19.87%
4,CN(C)c1ccc(C(CNS(=O)(=O)c2cccs2)N2CCCC2)cc1 (configuration not stated),108.3%
5,Cn1cnc2c1C(C(=O)N1CCCC1)N(S(C)(=O)=O)CC2 (configuration not stated),3.413%
6,Cc1noc(C)c1-c1n[nH]c2c1CN(S(=O)(=O)c1cccnc1)CC2,2.189%
7,Cc1[nH]c(-c2ccccc2)nc1C(=O)N1CC[C@H](CO)[C@@H](O)C1,5.886%
8,CN(C)C(=O)C1CCc2nnc(CNC(=O)c3ccc(Cl)cc3Cl)n21 (configuration not stated),114.2%
9,O=S(=O)(Cc1ccccc1F)NCCN1CCOCC1,-10.21%
10,CC(C)Nc1ncnc2c1CCN(Cc1nccn1C)CC2.O=C(O)C(F)(F)F.O=C(O)C(F)(F)F,-25.56%
11,O=C(O)C(F)(F)F.O=c1ccc2c([nH]1)CCC(NCc1ccc3c(c1)OCO3)C2 (configuration not stated),106.8%
12,CN(C)CCN(C)C1CCN(C(C(=O)O)c2ccc(F)c(Cl)c2)CC1 (configuration not stated),97.08%
13,Cc1ccc(C(=O)Nc2cc(C(C)C)n[nH]2)cn1,-1.048%
14,COCCNC(=O)C[C@@H]1COC[C@H]2CN(CC3CCOCC3)C[C@@H]12.O=C(O)C(F)(F)F,95.67%
15,Cc1ccc(CN2CCCC3(CCCN3S(C)(=O)=O)C2)s1.O=C(O)C(F)(F)F (configuration not stated),2.867%
16,CN(CCO)Cc1nnc(C2CCN(C(=O)c3cccnc3)CC2)n1C,-5.743%
17,Cn1cnc(S(=O)(=O)N2CCN(Cc3ccco3)CC2)c1Cl,-3.277%
18,Cc1cccc(S(=O)(=O)N2C[C@H]3C[C@H](C(=O)NCC(C)C)[C@@H](C2)O3)c1,-2.145%
19,O=C(CN1CCOC(Cn2cccn2)C1)NC1CCN(C2CC2)CC1 (configuration not stated),-5.348%
20,Cc1noc(NCc2cn(C)nc2-c2ccncc2)n1,86.63%
21,COCCN(Cc1ccc(OC)nc1)Cc1cccs1,6.12%
22,COc1ccc(CN2CCCn3cnc(COCC4CC4)c3C2)cc1.O=C(O)C(F)(F)F,-1.756%
23,CCN1CCC(NC(=O)CN2CCc3c(nc(C4CC4)n3C)C2)CC1,-1.72%

row,Compound,Percent Effect
1,O=C(CSC(F)(F)F)N1CCC2(CCCN(C3CCOCC3)C2=O)C1 (configuration not stated),96.55%
2,Cc1noc(CN2CCN(c3cncc(Cl)n3)CC2)n1,120%
3,CC(C)CNC(=O)[C@H]1CCS(=O)(=O)[C@@H]2CN(Cc3ccc(Cl)cc3)C[C@H]12.O=C(O)C(F)(F)F,20.84%
4,O=C(NC1CCS(=O)(=O)C1)N1CCN(c2cnccn2)CC1 (configuration not stated),3.203%
5,Cc1noc(C)c1CN1CCCC2(C1)CN(Cc1nccn1C)CCO2.O=C(O)C(F)(F)F.O=C(O)C(F)(F)F (configuration not stated),-4.465%
6,O=C(NCc1ccc(-n2cncn2)nc1)c1cc[nH]n1,86.29%
7,Cc1cc(NC(=O)Cn2cnc(-c3cccs3)cc2=O)no1,10.41%
8,N#CCCNC(=O)CSc1cc(F)ccc1F,8.044%
9,CCCOCCN1CCc2[nH]c(-c3ccccc3)nc2C1,-7.69%
10,CC(NC(=O)OC(C)(C)C)c1nnc(S(=O)(=O)Cc2ccccc2Cl)o1 (configuration not stated),135.1%
11,Cn1cccc1C(=O)N1CCC2(CC1)CN(c1ccccn1)CCO2.O=C(O)C(F)(F)F,-8.251%
12,O=C(c1ccc(C2CCCO2)s1)N1CCS(=O)(=O)CC1 (configuration not stated),-17.24%
13,Cc1n[nH]c(-c2ccc(NC(=O)C(C)(C)N3CCN(C)CC3)cc2)n1,-11.99%
14,CCCc1ccc(CN2CCN(C(=O)N(C)C)[C@@H]3CS(=O)(=O)C[C@@H]32)o1,6.47%
15,CC(=O)N1CCN(c2ccccc2CNc2ccc(C)cn2)CC1,1.224%
16,CS(=O)(=O)Cc1nc(C2CC2)nn1-c1ccccn1,-14.62%
17,CC(C(=O)N1CCC(Nc2cccnn2)CC1)n1ccnc1 (configuration not stated),3.754%
18,Cc1nc2c(cc1C(=O)O)CCN(CC1CC1)CC2.O=C(O)C(F)(F)F.O=C(O)C(F)(F)F,-6.324%
19,CNC(=O)[C@H]1CC[C@@H]2[C@@H](CCN2CCOCc2ccccc2)O1.O=C(O)C(F)(F)F,2.484%
20,c1coc(CN2CCn3c(CN4CCOCC4)nnc3C2)c1,0.1546%
21,Cc1nc(N2CCCC2)nc2c1CN(C(C)C)CC2.O=C(O)C(F)(F)F,-22.93%
22,O=C(O)C(F)(F)F.O=C1NC2(CCN(C(=O)c3ccccc3)CC2)CC1c1cccnc1 (configuration not stated),-9.682%
23,CC(C)C(C(=O)N1CCN(c2ccncc2)CC1)n1cncn1 (configuration not stated),-6.945%

row,Compound,Percent Effect
1,COC(=O)CSc1nnc2[nH]c(=O)c3c(n12)CCCC3,-5.705%
2,CC(C)NC(=O)c1cc(-c2ccc(S(C)(=O)=O)cc2)nc2c1cnn2C,95.41%
3,C[C@@H]1CN(C(=O)c2cnc(C3CC3)nc2)CC[C@@]1(O)C1CCOCC1,-14.06%
4,Cc1ccc(CN2CC[C@H]3C[C@H](c4nc(C5CC5)cs4)O[C@@H]3C2)o1,7.352%
5,CS(=O)(=O)NC[C@]12COC[C@H]1CN(C(=O)C1CC(F)(F)C1)C2,112.2%
6,CN(C)c1ccc(CC2CCN(c3cnccn3)C2)nn1 (configuration not stated),129.7%
7,COCC1CN(C(=O)Cc2cccc(F)c2)Cc2ccnn2C1.O=C(O)C(F)(F)F (configuration not stated),13.65%
8,CC(C(=O)N(C)Cc1ccco1)n1cncn1 (configuration not stated),14.16%
9,O=C(c1ccc(C(F)(F)F)cc1)C1CCCN(C(=O)Cn2cnnn2)C1 (configuration not stated),-1.796%
10,CCc1nc(N)nc(N2CCCC3(CCOCC3)C2)c1C,10.4%
11,Cc1ccc(S(=O)(=O)N2CCc3nc(C4CCNCC4)ncc3C2)cc1.Cl,-12.78%
12,CCc1noc(C(C)N(C)CC(=O)Nc2cccc(C)n2)n1 (configuration not stated),0.4126%
13,CN(C)[C@@H]1CCN(c2ncccn2)[C@H]1Cc1ccccc1,-9.311%
14,CCNc1ncc(C(=O)NCc2csc(-c3cnccn3)n2)cn1,-2.125%
15,O=c1[nH]nc(SCC2CCCO2)n1C1CC1 (configuration not stated),-2.947%
16,CC(C)(CN)NS(=O)(=O)c1c(F)cccc1F.Cl,-5.219%
17,Cc1nc(C2CCCN(C(=O)c3ccnc(N(C)C)c3)C2)no1 (configuration not stated),127.7%
18,O=C(NCC1CCOC1)c1cc(-c2cccc(Cl)c2)[nH]n1 (configuration not stated),-2.907%
19,CCN(CCO)C(=O)c1cc(Cn2c(C)nc3ccccc32)[nH]n1,148%
20,O=C(NCc1ccccn1)[C@@]12CCO[C@@H]1CCN(c1ncccn1)C2,99.07%
21,CNC(=O)CCc1cccc(OC2CCCC2)c1,6.693%
